Hit rate of the full screen: of about 330,000 compounds, about 4,900 (1.5%) were called active. The full list was thinned out, with actives kept by preference. A number with no mark means an inactive call.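 How the source made its calls: active means inhibition above the mean inhibition across the screen plus 3 SD (cut at about 25% in these data); inactive means the rest.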
target: Platelet-activating factor acetylhydrolase (Homo sapiens) (UniProt Q13093); assay: pPAFAH enzyme inhibitors, primary screen, biochemical, fluorescence polarization, human (AID 463082); settings: recombinant pPAFAH, FP-rhodamine probe fluorescence polarization; at 3.39 µM; active compounds read high;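 further: inhibitors block binding of the rhodamine activity-based probe so polarization drops; 0% = enzyme with DMSO and 100% = wells lacking pPAFAH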
Sequence (Q13093 whole entry, looked up): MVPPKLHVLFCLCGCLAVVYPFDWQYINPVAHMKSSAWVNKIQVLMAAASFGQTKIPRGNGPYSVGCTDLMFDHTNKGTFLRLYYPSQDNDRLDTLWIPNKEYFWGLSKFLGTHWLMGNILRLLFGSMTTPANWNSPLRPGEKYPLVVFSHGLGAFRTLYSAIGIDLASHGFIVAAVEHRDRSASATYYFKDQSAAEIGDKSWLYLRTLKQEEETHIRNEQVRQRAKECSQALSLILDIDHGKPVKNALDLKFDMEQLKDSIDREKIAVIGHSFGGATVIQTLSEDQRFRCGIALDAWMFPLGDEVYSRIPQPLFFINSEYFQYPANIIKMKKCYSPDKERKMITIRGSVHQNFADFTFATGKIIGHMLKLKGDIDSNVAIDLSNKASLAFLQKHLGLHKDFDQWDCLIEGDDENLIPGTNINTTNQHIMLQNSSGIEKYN

Structure (SMILES) | inhibition
CN(C)c1ccc(C(=S)N2CCN(C(=S)Nc3ccc(Cl)cc3)CC2)cc1 | 1.77%
CN(CCOc1ccccc1)C(=O)c1cc(-c2ccco2)nc2ccccc12 | 17.3%
O=C(CCCN1C(=O)/C(=C/c2ccccc2)SC1=S)Nc1ccc(O)cc1 | 3.48%
CC(=O)c1ccc(-c2nnc(CCC(=O)N(C)Cc3cnc4ccccn34)o2)s1 | 3.22%
COc1cc(CN2CCC(C(N)=O)CC2)ccc1OCc1ccccc1 | 0.32%
O=C(COc1ccc(/C=N/NS(=O)(=O)c2ccccc2)cc1)NCCc1ccccc1 | 4.79%
Cc1ccc(/C=C2\SC(=S)N(CCC(=O)Nc3ccc(O)cc3)C2=O)cc1 | 4.61%
COc1ccccc1N(CC(=O)Nc1ccc(C)cc1Cl)S(=O)(=O)c1cccs1 | 6.13%
CC(=O)N1CCN(C(=O)c2cc(-c3ccc(C)o3)nc3ccccc23)CC1 | 41% (active)
CCSC1=C(C#N)C(=O)n2c1cc1c2CCCC1 | 8.15%
COc1ccccc1C(=O)Nc1cccc(C(=O)N2CCOCC2)c1 | -0.6%
CN(C)S(=O)(=O)c1cccc(-c2nn(-c3ccccc3)cc2/C=C2\SC(=S)N(CC(=O)O)C2=O)c1 | 38.2% (active)
O=C(CC1N=C2c3ccccc3N=C(SCc3ccccc3Cl)N2C1=O)NCc1ccco1 (stereo not drawn) | 6.79%
COc1ccc2nc(SCc3ccccc3)nc(C)c2c1 | 3.07%
C/C(=N\Nc1cccc(C(=O)O)c1)c1ccc2c(c1)Nc1ccccc1S2 | 32.8% (active)
Cc1ccc(O/C=C2\OC(=O)c3ccccc32)cc1 | -0.55%
CCc1nnc(SCc2cccc(F)c2)nc1CC | 7.48%
CC(=O)N1CCN(C(=O)C2(NC(=O)Nc3ccc(C)cc3)CCCCC2)CC1 | -3.87%
COc1ccc(NS(=O)(=O)c2cccc(C(=O)NCCc3ccc(S(N)(=O)=O)cc3)c2)cc1 | 26.8% (active)
Cc1ccc(-c2noc(CSc3nnc(-c4ccncc4)n3-c3ccc(F)cc3)n2)cc1 | 61.4% (active)

Structure (SMILES) | inhibition
COc1cccc(COC(=O)C2CCN(S(=O)(=O)c3cccs3)CC2)c1OC | 0.21%
O=C(COC(=O)CC1CC2CCC1C2)NC(=O)NC1CCCC1 (stereo not drawn) | 2.89%
Cc1ccc(C2C3=C(Nc4[nH]n(-c5ccccc5)c(=O)c42)c2ccccc2C3=O)cc1 (stereo not drawn) | 34.5% (active)
O=C(C1CCN(Cc2ccc(Cl)cc2)CC1)N1CCN(Cc2ccc3c(c2)OCO3)CC1 | 6.74%
Cc1cccc(C(=O)O)c1[N+](=O)[O-] | 1.3%
CCOc1ccc(S(=O)(=O)Nc2ccc(C(=O)NCCCN3CCCC3=O)cc2)cc1 | -4.42%
CC(=O)c1c(C)[nH]c(C(=O)COC(=O)c2cccc(S(=O)(=O)N(C)c3ccccc3)c2)c1C | -1.03%
CC(Oc1ccc(F)cc1F)C(=O)/C=C/N(C)C (stereo not drawn) | 0.46%
CC1=NNC(=O)C1CCC(=O)N/N=C(\C)c1ccc(Cl)cc1 (stereo not drawn) | 3.21%
CC(C)c1ccc(Nc2nnc(SCC(=O)c3nnc(-c4ccccc4)o3)s2)cc1 | 30.8% (active)
CCCCCCSc1ccc([C@@H]2[C@@H]3C(=O)N(CC)C(=O)[C@@H]3[C@]3(C(=O)OC)CCCCN23)cc1OC | 26.9% (active)
CC(=O)Nc1ccc(S(=O)(=O)N2CCN(C(=O)c3ccccc3F)CC2)cc1 | -5.31%
Cc1cc(NC(=O)C(C)N2C(=O)c3ccccc3S2(=O)=O)no1 (stereo not drawn) | 5.49%
Cc1ccc(C2SCC(=O)N2c2ccccc2)cc1 (stereo not drawn) | 2.44%
NC(=O)c1ccsc1NC(=O)COC(=O)COc1ccc(C=O)cc1 | 7.9%
Oc1ccc(N=Nc2nccs2)c(O)c1 | 37.2% (active)
O=C(CNC(=O)c1ccccc1Br)NCCSc1ccc(Br)cc1 | 6.87%
O=C(Nc1ccc(-c2ccc3nncn3n2)cc1)C1CCCCC1 | 3.72%
CCCCCCCC(=O)OC(CN1CCCCCC1)CN1CCCC1=O (stereo not drawn) | -5.64%
CC(C)C(=O)Nc1oc(-c2ccccc2)cc1C#N | -0.35%

Structure (SMILES) | inhibition
O=C(NCCCN1CCCC1=O)c1ccc(S(=O)(=O)Nc2ccccc2)cc1 | 28.1% (active)
CC(C)N1CCC(=NNc2ccc([N+](=O)[O-])cc2S(=O)(=O)N2CCOCC2)CC1 | 5.77%
COc1ccc(/C=C(\NC(=O)c2ccccc2)C(=O)NCCN2CCOCC2)cc1OC | 4.35%
O=C(OCCO)c1cc(Cl)c(C(=O)OCCO)cc1Cl | 1.07%
CC(=O)Nc1ccc(NC(=O)C2CCCN(S(=O)(=O)c3ccc(Cl)cc3)C2)cc1 (stereo not drawn) | 0.93%
CCN(CC(=O)Nc1ccc(OC)cc1)C(=O)c1ccc(=O)n(Cc2ccccc2)n1 | -1.18%
COc1cccc(CNC(=O)C2CCCN(S(=O)(=O)N3CC(C)CC(C)C3)C2)c1 (stereo not drawn) | 2.82%
COc1ccc(S(=O)(=O)NCc2cccnc2)cc1NC(=O)c1ccc(C)cc1 | 0.8%
Cc1ccc(-n2c(C)cc(/C=N/Nc3ccc([N+](=O)[O-])cn3)c2C)c(C)c1 | 8.84%
O=C(c1ccco1)N(Cc1nc2ccccc2c(=O)[nH]1)C1CCCC1 | 2.71%
Cc1cc(C)cc(NS(=O)(=O)c2ccc(F)cc2)c1 | 5.58%
CC1(OC(=O)C2CCCC2)C(=O)C=C2C=C(c3ccc(C#N)cc3)OC=C2C1=O (stereo not drawn) | 52.5% (active)
CC(=O)N1CCc2cc(Br)cc(S(=O)(=O)CCC(=O)Nc3c(C)n(C)n(-c4ccccc4)c3=O)c21 | 7.96%
Cc1ccc(C(=O)NCC(=O)OCC(=O)NC2CCCCCCC2)cc1 | 9.66%
O=C(CCCN1C(=O)/C(=C/c2cccs2)SC1=S)Nc1ccc(O)cc1 | 1.25%
CCOC(=O)C1=C(C)OC(N)=C(C#N)C1c1cncc(-c2ccc(F)cc2)c1 (stereo not drawn) | 2.24%
CC/C(O)=C1\C(=O)CC(C)(C)CC1=NCCc1nc2ccccc2[nH]1 | -2.43%
CCN(CCCNC(=O)CCn1c(=O)[nH]c2ccsc2c1=O)c1ccccc1 | 4.5%
